Bioassay records as filed in PubChem BioAssay.
M4 PAM – positive allosteric modulators of human muscarinic M4 receptor | P08173 | CHO-K1 hM4/Gqi5, Fluo-8 calcium fluorescence, ACh EC20; 0% = ACh EC20, 100% = maximal ACh | activation, % at 3 µM | 360,000 tested, 0.4% active | AID 624126;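 active means activation above its plate's cutoff, the mean activation of sample wells plus 3 SD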
Target sequence (P08173 whole entry, looked up): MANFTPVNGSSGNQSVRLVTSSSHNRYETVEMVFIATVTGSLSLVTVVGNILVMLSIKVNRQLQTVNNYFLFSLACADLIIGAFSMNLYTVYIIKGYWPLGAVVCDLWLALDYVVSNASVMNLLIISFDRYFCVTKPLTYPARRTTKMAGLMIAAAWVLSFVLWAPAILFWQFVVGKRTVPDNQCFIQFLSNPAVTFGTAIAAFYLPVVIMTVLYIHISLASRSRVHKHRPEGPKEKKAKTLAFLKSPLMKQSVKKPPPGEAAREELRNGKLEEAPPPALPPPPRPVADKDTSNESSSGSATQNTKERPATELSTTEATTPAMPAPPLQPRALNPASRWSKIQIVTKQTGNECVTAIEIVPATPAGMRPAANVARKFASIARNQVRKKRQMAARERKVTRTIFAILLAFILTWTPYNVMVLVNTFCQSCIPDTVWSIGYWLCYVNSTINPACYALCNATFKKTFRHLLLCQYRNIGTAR
M4 antag – antagonists of human muscarinic M4 receptor (CHRM4). P08173. CHO-hM4 cells, ACh EC80, Fluo-8 calcium fluorescence. inhibition, % at 3 µM. 360,000 tested, 0.73% active. AID 624125;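 active means inhibition above its plate's cutoff, the mean inhibition of sample wells plus 3 SD, cut at about 27% in these data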;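 further: 0% = acetylcholine EC80 with DMSO and 100% = DMSO without agonist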
M4 ag – CHRM4 agonism in calcium assay; activation, % at 3 µM; 360,000 tested, 0.14% active; AID 624127; CHO-K1 hM4/Gqi5, Fluo-8 calcium fluorescence; vehicle 0%, full acetylcholine response 100%;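 active means activation above the run mean over all test wells plus 3 SD, cut at about 32% in these data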;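 further: peak over basal fluorescence ratio per well then scaled between controls; 0% = DMSO wells and 100% = acetylcholine at EC100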
CHO-K1 Ca ag – counter-screen for M1 agonists: effect in parental CHO-K1 cells; 360,000 tested, 0.48% active; Fluo-8 calcium fluorescence; scaled to maximal ATP response, vehicle zero; activation, % at 3 µM; AID 602248; in the data active means activation above about 15%;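 further: untransfected CHO-K1 host cells lacking M1 receptor as counterscreen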
CHO-K1 Ca PAM – counter-screen for M1 PAMs: effect in parental CHO-K1 cells; ATP EC20, Fluo-8 calcium fluorescence; 0% at ATP EC20, 100% at ATP max; activation, % at 3 µM; 360,000 tested, 0.02% active;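 active means activation above the run cutoff, the mean activation of all test compounds plus 3 SD, cut at about 40% in these data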;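 further: peak over basal fluorescence ratio in a 140 s read after ATP addition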
CHO-K1 Ca antag – M1 antagonist counterscreen hit in parental CHO-K1 cells; ATP-induced calcium, Fluo-8 fluorescence; inhibition, % at 3 µM; 360,000 tested, 0.6% active;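 active means inhibition above a per-plate cutoff, the plate's mean sample inhibition plus 3 SD, cut at about 24% in these data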;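 further: 0% = DMSO plus EC80 ATP and 100% = DMSO alone without ATP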
Numbers without * were called inactive; . = no result shown. Hits are enriched below; roughly 2% of the tested compounds scored in any of these assays.

SMILES	M4 PAM	M4 antag	M4 ag	CHO-K1 Ca ag	CHO-K1 Ca PAM	CHO-K1 Ca antag
COc1ccc(NC(=O)C[C@H]2C(=O)N(c3ccccc3)C[C@@H]2C)cc1	1	-6	5	1	-8	3
N#Cc1ccc(NC(=O)Nc2ccc(Cl)cc2)cc1	-12	9	12	14	8	26*
COc1ccccc1CN1CC(C(=O)NCc2cnn(C)c2)CCC1=O (centres undefined)	-1	-6	1	1	3	1
Cc1ccc(CNC(=O)C2CCCN(S(=O)(=O)c3cccc4nonc34)C2)cc1 (centres undefined)	-7	-4	1	1	-11	-9
O=C(C[n+]1ccc(Cc2ccccc2)cc1)Nc1ccc([N+](=O)[O-])cc1Cl	-20	27*	1	0	24	-21
CC[C@H](C)[C@H]1CNC(=S)N1CC1CCN(CCC23CC4CC(CC(C4)C2)C3)CC1	-15	67*	2	1	15	-6
CC(O)(C#CCN1CCCCCC1)c1ccccc1 (centres undefined)	-20	23	15	4	16	-5
Cc1ccc2[nH]c(C(=O)N3CCCCC3)cc2c1	-3	-3	0	0	8	-3
CCOc1ccc(S(=O)(=O)Nc2cnc3ccccc3c2)cc1	-1	-2	13	14	1	25*
Cn1c(C(=O)NCC2CCCO2)cc2c(=O)[nH]c3ccccc3c21 (centres undefined)	28*	-15	3	1	13	-11
CSc1ncccc1C(=O)OCC(=O)NC1CCC(C)CC1 (centres undefined)	-1	6	1	1	0	-10
COc1ccc(C(CCNCc2ccc(N(C)C)cc2)C(C)C)cc1 (centres undefined)	-52	42*	27	7	-28	28*
COc1ccc(-c2noc(CCCCC(=O)N3CCN(c4cc(C)ccc4C)CC3)n2)cc1	-11	30*	8	9	-8	22
COC(=O)c1ccc(C)c(NC(=O)CSc2nnc3ccccn23)c1	1	6	1	0	-1	-7
CCc1nc2ccc(C(=O)NCCCn3ccnc3)cn2c1N(C)Cc1nccs1	-3	-1	0	0	7	2
O=S(=O)(Nc1nc2ccccc2nc1NCC1CCCO1)c1cc(Cl)ccc1Cl (centres undefined)	-7	-1	4	5	4	-6
CC(Oc1ccc(Br)cc1)C(=O)Nc1ccc(S(=O)(=O)N(C)C2CCN(C)CC2)cc1 (centres undefined)	-11	31*	96*	55*	-31	57*
CCOC(=O)c1c(NC(=O)c2ccc(S(=O)(=O)N3CCOCC3)cc2)sc2c1CC(C)(C)NC2(C)C	8	3	1	1	-28	12
CN(C)S(=O)(=O)c1cccc(NC(=O)c2ccccc2SCC(=O)N2CCCC2)c1	-2	-23	4	2	11	-14
CS(=O)(=O)c1ccc(C(=O)OCC(=O)N2CCN(CCC3CCCCC3)CC2)cc1[N+](=O)[O-]	-14	29*	6	2	9	11
CCn1c(C)cc2c(c1=O)C(c1ccc3c(c1)OCO3)C(C#N)=C(N)O2 (centres undefined)	-13	30*	1	0	0	-2
Cc1nc([N+](=O)[O-])c(SCC(O)CCl)n1Cc1ccc(Cl)cc1 (centres undefined)	-8	7	6	23*	13	15
COc1ccc(N2CCN(c3ccc(NC(=O)c4ccc5c(c4)OCO5)cc3C#N)CC2)cc1	29*	-10	1	0	10	-9
COc1cc(NC(=O)C(C)Oc2ccccc2)c(OC)cc1NC(=O)c1ccccc1 (centres undefined)	3	-7	-1	0	-24	24*
Cc1ccc(S(=O)(=O)N2CCC(C(=O)NC3CC3)CC2)cc1	5	6	0	1	-8	-10
SMILES	M4 PAM	M4 antag	M4 ag	CHO-K1 Ca ag	CHO-K1 Ca PAM	CHO-K1 Ca antag
CCNC(=O)CCSc1nnc(-c2ccncc2)o1	24*	3	0	0	8	-10
CCCS(=O)(=O)NC(=O)C1(C)CCN(C(=O)c2cccnc2Oc2ccccc2)C1 (centres undefined)	2	-1	1	0	5	1
CCN(CC)CC(=O)N1c2ccccc2Sc2ccc(Cl)cc21	-18	85*	0	0	-8	-8
COc1ccc(C(NC(=O)C2CCN(Cc3ccc(Oc4ccccc4)cc3)CC2)c2ccccc2C)cn1 (centres undefined)	-13	13	11	3	20	-4
CC(C)(C)OC(=O)NCCc1nnc(SCC(=O)Nc2ccc(Br)cc2)o1	-8	-1	13	29*	-1	3
CC1CCc2cc(F)ccc2N1C(=O)C12CCC(C)(C(=O)O1)C2(C)C (centres undefined)	-3	4	0	0	15	-11
CCN1C(=O)[C@H]2[C@@H](c3ccc(-c4ccccc4)cc3)N3CCCC[C@@]3(C(=O)OC)[C@H]2C1=O	24*	-6	14	1	24	-17
O=C(/C=C/c1ccccc1)CC(=O)c1ccccc1O	1	-1	-1	-1	13	-11
CC(=O)N(C1=C(Cl)C(=O)c2ccccc2C1=O)C1CCCCC1	-13	44*	11	2	3	10
COc1ccc(CCN2CC(C(=O)OCC(=O)N(C)Cc3ccccc3)CC2=O)cc1OC (centres undefined)	5	-5	1	0	-18	-1
CCCCC(=O)N1CCN(c2nc3ccc(Br)cc3s2)CC1	19*	-1	12	10	1	12
C[C@H](CO)N1C[C@H](C)[C@@H](CN(C)C(=O)Nc2ccc3c(c2)OCO3)Oc2c(NC(=O)Nc3ccc4c(c3)OCO4)cccc2C1=O	-7	27*	21	5	-3	-1
COc1cccc(N2CCN(c3ccc([N+](=O)[O-])cn3)CC2)c1	17*	-1	1	2	13	-12
COc1ccc(C(=O)OCC[N+]2(C)CCCCC2)cc1	-5	0	1	5	22	-9
Oc1ccc(N=Nc2c(O)ccc3ccccc23)cc1	31*	12	1	0	5	3
O=C(CNCc1ccc(Cl)cc1)Nc1ccc2c(c1)OCCO2	1	-2	3	22*	21	-10
O=C(Nc1cc(-c2ccccc2)[nH]n1)c1ccc(Cl)cc1	0	0	7	1	-1	-11
CC(O)(c1cccc(F)c1)c1nc(-c2cccc(C#N)c2)cs1 (centres undefined)	2	-11	2	0	8	-7
Cc1ccc2nc(CNC(=O)C3CCC(=O)N(Cc4ccccc4F)C3)cn2c1 (centres undefined)	1	-4	1	1	-1	2
Cc1ccc([C@H]2C[C@@H](n3cc(-c4ccc(F)cc4)nn3)[C@H](O)CN2C(=O)c2cccs2)cc1	1	-9	1	0	3	-8
Nc1nc2ccccc2n1S(=O)(=O)c1ccc([N+](=O)[O-])cc1	-13	16	2	1	10	-4
CCOc1ccc(/C=C/C2=Cc3c(sc(NC(=O)CSc4n[nH]c(N)n4)c3C#N)C(C)(C)C2)cc1	-2	47*	8	2	-3	21
